Assay [1] is described as follows: Tanguay_ZF_120hpf_ActivityScore_legacy: (Legacy) Oregon State University Tanguay Lab 120 Hour Post-fertilization zebrafish Assay Score for Activity (AID 2283742).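 As to AC50: dechorionated Tropical 5D wild-type zebrafish embryos held singly per well.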 Put shortly:
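Binary scoring of mortality and morphology by brightfield at 24 and 120 hpf, summarised into one activity score from 18 components relative to DMSO. Wild-type Tropical 5D zebrafish, chorion removed at 4 hpf, static exposure 6–120 hpf, 28 °C.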

Assay [2] can be described thus: ACEA_AR_agonist_AUC_viability: ACEA Biosciences xCELLigence Real-Time Cell Analysis on Androgen Receptor Agonism for Viability (AID 2283775).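 As to AC50: viability read 80 hours after compound addition.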 Put shortly:
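Viability endpoint from xCELLigence impedance in 22Rv1 prostate cells at 80 h. Eight-point series, 100 uM maximum final.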

Assay [3] has as its target Luciferin 4-monooxygenase (Photinus pyralis) (UniProt P08659). Briefly: CCTE_Simmons_QuantiLum_inhib_2: CCTE's Firefly Luciferase Inhibition Assay, Simmons Lab (AID 2283767).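 Also: potency for inhibitors that lower luciferase luminescence relative to DMSO.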 Put shortly:
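Cell-free QuantiLum luciferase, 5 ng/well; compounds 5 nM–87.5 uM final, 8 conc, 0.5% DMSO; 30 min, 37C, dark. Detection reagent (150 uM D-luciferin, 147 uM dATP, CoA, DTT, pH 7.8 final) injected per well, kinetic luminescence. Triplicate biological replicates.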

Assay [4] in a line: ACEA_AR_antagonist_AUC_viability: ACEA Biosciences xCELLigence Real-Time Cell Analysis on Androgen Receptor Antagonism for Viability (AID 2283776).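 Also: 22Rv1 human prostate cancer cells growing on impedance electrode plates; area under impedance growth curve at 80 h after dosing as viability; hits lower the growth signal relative to DMSO meaning cytotoxicity.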 Put shortly:
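Real-time electrical impedance tracks 22Rv1 proliferation after continuous compound exposure (top 100 uM final, 1:4 steps, 8 concentrations). The 80 h area-under-curve serves as the cytotoxicity readout relative to DMSO.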

In assay [5] the test system is zebrafish Androgen Receptor (AR), gene 100005148. Briefly: ATG_zfAR_XSP1: Attagene TRANS-FACTORIAL Multi-Species (XSP1) HepG2 Assay for zebrafish Androgen Receptor (AR) (AID 2283771). Put shortly: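 Gain-of-signal versus DMSO was measured as reporter transcripts quantified by RT-PCR, fluorescent labelling and capillary electrophoresis after 24 h chemical exposure. The cells were HepG2 expressing a chimeric zebrafish AR-GAL4, co-stimulated with 3 nM 6-alpha-fluorotestosterone.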

Assay [6] deals with zebrafish Estrogen Receptor (ESR1), esr1 (gene 259252) (UniProt P57717). Briefly: ATG_zfER1_XSP1: Attagene TRANS-FACTORIAL Multi-Species (XSP1) HepG2 Assay for zebrafish Estrogen Receptor (ESR1) (AID 2283772). Summed up: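 Readout: fluorescent reporter mRNA, RT-PCR plus FAM labelling, HpaI digest, capillary electrophoresis; gain-of-signal fit vs DMSO. HepG2, transient multi-reporter TRANS (NR-GAL4 chimera), 24 h chemical exposure, 3 nM 6-alpha-fluorotestosterone co-added.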

Assay [7] relates to zebrafish Estrogen Receptor (ESR2B), gene 317733. Briefly: ATG_zfER2b_XSP1: Attagene TRANS-FACTORIAL Multi-Species (XSP1) HepG2 Assay for zebrafish Estrogen Receptor (ESR2B) (AID 2283773). Summed up:
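Medium contained 3 nM 6-alpha-fluorotestosterone. Reporter mRNA induction by exogenous zebrafish ER2b-Gal4 chimera was read 24 h post-dose in transiently transfected HepG2 cells, using RT-PCR, fluorescent labelling, HpaI digestion and capillary electrophoresis.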

In assay [8] the test system is frog Estrogen Receptor (ESR2), gene 100174814. Briefly: ATG_frER2_XSP1: Attagene TRANS-FACTORIAL Multi-Species (XSP1) HepG2 Assay for frog Estrogen Receptor (ESR2) (AID 2283774). Summed up: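 Reporter mRNA from a multiplexed TRANS system, measured by RT-PCR with fluorescent labelling and capillary electrophoresis, 24 hours after chemical exposure. Human HepG2 liver cells carried exogenous frog ER-Gal4 chimera; medium included 3 nM 6-alpha-fluorotestosterone; increases versus DMSO analysed.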

Assay [9] deals with frog Estrogen Receptor (ESR1), gene 398734. Briefly: ATG_frER1_XSP1: Attagene TRANS-FACTORIAL Multi-Species (XSP1) HepG2 Assay for frog Estrogen Receptor (ESR1) (AID 2283777). Summed up:
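HepG2 cells transiently transfected with GAL4-UAS reporter units and frog ER–Gal4 chimera were dosed for 24 h with 3 nM 6-alpha-fluorotestosterone present. Reporter mRNA was measured by RT-PCR and capillary electrophoresis; gain of signal fitted versus DMSO.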

Assay [10] concerns chicken Androgen Receptor (AR), gene 422165. Briefly: ATG_chAR_XSP1: Attagene TRANS-FACTORIAL Multi-Species (XSP1) HepG2 Assay for chicken Androgen Receptor (AR) (AID 2283768). Summed up: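 Reporter mRNA read by RT-PCR with fluorescent labelling and capillary electrophoresis 24 h after chemical dosing of transiently transfected HepG2 cells. Chicken AR-Gal4 chimera, partially stimulated with 3 nM 6-alpha-fluorotestosterone; activity fitted upward relative to DMSO.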

The subject of assay [11] is frog Androgen Receptor (AR), gene 399456. Briefly: ATG_frAR_XSP1: Attagene TRANS-FACTORIAL Multi-Species (XSP1) HepG2 Assay for frog Androgen Receptor (AR) (AID 2283770).

Results filed as inconclusive are left out. Activity calls are given as the source filed them. The calls were made as follows: active = hit-call score of the fitted dose curve at least 0.9, where 1 is the maximum; inconclusive = response in the unintended direction; inactive = score below 0.9.

Sequence of zebrafish Estrogen Receptor (ESR1), esr1 (gene 259252) (P57717 whole entry, looked up, the tested form may be a part): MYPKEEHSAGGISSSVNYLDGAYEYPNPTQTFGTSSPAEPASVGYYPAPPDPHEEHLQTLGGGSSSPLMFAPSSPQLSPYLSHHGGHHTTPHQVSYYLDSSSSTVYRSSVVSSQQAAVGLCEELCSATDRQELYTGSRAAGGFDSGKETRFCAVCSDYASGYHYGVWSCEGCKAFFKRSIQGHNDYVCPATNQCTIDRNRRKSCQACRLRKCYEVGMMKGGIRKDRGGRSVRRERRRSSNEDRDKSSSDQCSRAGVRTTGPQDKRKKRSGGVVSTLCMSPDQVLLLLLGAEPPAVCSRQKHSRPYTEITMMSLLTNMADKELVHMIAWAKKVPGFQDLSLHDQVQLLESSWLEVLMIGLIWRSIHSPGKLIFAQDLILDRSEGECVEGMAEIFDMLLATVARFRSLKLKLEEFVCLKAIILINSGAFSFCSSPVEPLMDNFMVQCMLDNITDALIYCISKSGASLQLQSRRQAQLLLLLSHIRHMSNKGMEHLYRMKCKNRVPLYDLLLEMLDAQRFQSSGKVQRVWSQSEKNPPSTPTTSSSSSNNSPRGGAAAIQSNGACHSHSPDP
Sequence of Luciferin 4-monooxygenase (Photinus pyralis) (P08659 whole entry, looked up): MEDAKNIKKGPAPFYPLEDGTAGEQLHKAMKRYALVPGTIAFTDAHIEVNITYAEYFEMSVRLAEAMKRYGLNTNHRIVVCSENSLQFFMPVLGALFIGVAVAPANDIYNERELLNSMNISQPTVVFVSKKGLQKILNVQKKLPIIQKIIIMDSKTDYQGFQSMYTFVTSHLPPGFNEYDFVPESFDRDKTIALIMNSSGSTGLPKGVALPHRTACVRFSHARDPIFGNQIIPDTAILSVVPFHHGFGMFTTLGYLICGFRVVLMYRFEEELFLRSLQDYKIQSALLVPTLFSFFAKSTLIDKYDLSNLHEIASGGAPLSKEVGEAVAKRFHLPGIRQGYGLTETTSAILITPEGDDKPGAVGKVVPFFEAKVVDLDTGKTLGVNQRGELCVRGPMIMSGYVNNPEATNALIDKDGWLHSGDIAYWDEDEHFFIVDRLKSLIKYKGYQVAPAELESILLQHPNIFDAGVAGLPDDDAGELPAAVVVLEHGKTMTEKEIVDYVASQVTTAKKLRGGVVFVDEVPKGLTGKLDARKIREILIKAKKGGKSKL

As for `CCCN(CCC)C(=O)SCC`, the outcome in assay [1] and in assay [2] was inactive.

In general, AC50 refers to the concentration giving half of the maximal activity seen. Consider `N#CSCSc1nc2ccccc2s1`, for which the AC50 is 0.11 µM (active) in assay [1], 0.435 µM (active) in assay [3], 19.4 µM (active) in assay [2] and 15.7 µM (active) in assay [4].

`C=CCOC(Cn1ccnc1)c1ccc(Cl)cc1Cl` (centres undefined): the AC50 in assay [1] was 11.7 µM (active); in [7], 20.5 µM (active); in assay [8] it was 11.6 µM (active); in [2], 66.4 µM (active); in [4] it was 41.6 µM (active); in [9], 3.63 µM (active). The result in assay [5] and in assay [6] was inactive.

As to `CCCCC(CC)COC(=O)c1ccccc1C(=O)O` (centres undefined), the molecule was classed as inactive in assay [1], in assay [11], in assay [5], in assay [2] and in [4]. Also, the AC50 is 26.5 µM (active) in [10], 62.5 µM (active) in [7], 61.8 µM (active) in assay [8] and 13.6 µM (active) in assay [9].

As for `CCCCOC(=O)[C@@H](C)Oc1ccc(Oc2ccc(C(F)(F)F)cn2)cc1`, the molecule was called inactive in [1], in assay [2] and in assay [4].

In the case of `Cc1nn(C)c(Oc2ccccc2)c1C=NOCc1ccc(C(=O)OC(C)(C)C)cc1`, the AC50 in assay [1] is 2.45 µM (active); in assay [2], 13 µM (active); in assay [4], 13.8 µM (active).

With `COCCO`, the molecule was classed as inactive in [1] and in assay [4].

As to `CCCOC(=O)NCCCN(C)C`, the molecule was called inactive in assay [1], in assay [2] and in [4].

Regarding `O=C(c1ccccc1)C1CCCCC1`, the outcome in assay [1], in [2] and in assay [4] was inactive.

As for `CCOC(=O)c1ccc(O)cc1`, the result in assay [1] and in [4] was inactive.

Regarding `COC(=O)CSc1cc(N=c2sc(=O)n3n2CCCC3)c(F)cc1Cl`, the molecule was called inactive in assay [1], in assay [2] and in assay [4].

For `CCNc1nc(N)nc(Cl)n1`, the molecule was classed as inactive in assay [1] and in assay [4].

As to `CCC(C)OC(=O)N1CCCCC1CCO` (centres undefined), the molecule was classed as inactive in assay [1], in [2] and in [4].

With `COC(=O)c1ccc(I)cc1S(=O)(=O)NC(=O)Nc1nc(C)nc(OC)n1`, the outcome in [1], in [2] and in assay [4] was inactive.

In the case of `COc1c(Cl)ccc(Cl)c1C(=O)O`, the outcome in assay [1], in assay [2] and in assay [4] was inactive.

For the molecule `c1ccc2[nH]c(-c3cscn3)nc2c1`, in [1], the molecule was classed as inactive. In addition, the AC50 in [2] is 39.2 µM (active); in [4] it was 34.5 µM (active).

Regarding `CCOC(=O)NCCOc1ccc(Oc2ccccc2)cc1`, in [1], the molecule was called inactive. For the same molecule, the values for the AC50 in assay [2] and in [4] were 50 µM (active) and 27.2 µM (active), respectively.

As to `CCN(CC)C(=O)c1cccc(C)c1`, the molecule was classed as inactive in [1], in assay [2] and in assay [4].

`CCCN(CCC)c1c([N+](=O)[O-])cc(C(F)(F)F)c(N)c1[N+](=O)[O-]`: the outcome in assay [1] was inactive. Also, the AC50 in [2] was 14.9 µM (active); in assay [4], 35 µM (active).

Turning to `CC(C)(C)[C@@H](O)[C@@H](Cc1ccc(Cl)cc1)n1cncn1`, the molecule was classed as inactive in assay [1] and in [2]. Further, in assay [4], the AC50 is 24.1 µM (active).

For the molecule `CCOC(=O)COc1cc(-n2ncc(C(F)(F)F)c(C)c2=O)c(F)cc1Cl`, the molecule was classed as inactive in [1], in [2] and in assay [4].

As to `CC(=O)[C@H]1CC[C@H]2[C@@H]3CCC4=CC(=O)CC[C@]4(C)[C@H]3CC[C@]12C`, the molecule was called inactive in [1], in assay [2] and in assay [4].

For `COC(=O)c1ccccc1C(=O)O`, the call in [1], in assay [2] and in [4] was inactive.

For the molecule `CCN(Cc1c(F)cccc1Cl)c1c([N+](=O)[O-])cc(C(F)(F)F)cc1[N+](=O)[O-]`, the outcome in assay [1] was inactive. The AC50 in [2] is 50 µM (active); in [4], 25 µM (active).

As for `C[C@]12C[C@H](O)[C@H]3[C@@H](CCC4=CC(=O)CC[C@@]43C)[C@@H]1CC[C@@H]2C(=O)CO`, the outcome in assay [1] and in assay [4] was inactive.

Consider `CCCCOC(=O)C(C)Oc1ccc(Oc2ccc(C(F)(F)F)cn2)cc1` (centres undefined), for which the molecule was classed as inactive in assay [1]. For the same molecule, the values for the AC50 in assay [2] and in [4] were 43.1 µM (active) and 50 µM (active), respectively.

Turning to `CCCCCOC(=O)COc1cc(N2C(=O)C3=C(CCCC3)C2=O)c(F)cc1Cl`, in assay [1], the call was inactive. Moreover, the AC50 is 78.1 µM (active) in assay [2] and 77.8 µM (active) in assay [4].

For the molecule `CC1(C)C(C=C(Cl)Cl)C1C(=O)OCc1cccc(Oc2ccccc2)c1` (centres undefined), the molecule was classed as inactive in assay [10], in assay [5], in [6] and in assay [9]. Further, the AC50 in assay [7] was 19.8 µM (active); in assay [8] it was 2.79 µM (active); in assay [2], 30.8 µM (active); in assay [4], 34.2 µM (active).

Take `OB(O)O`: the molecule was called inactive in [1] and in assay [4].

For the molecule `O=C(O)C1(C(=O)Nc2ccc(Cl)cc2Cl)CC1`, the AC50 in assay [1] was 19.6 µM (active); in assay [2] it was 50 µM (active); in assay [4] it was 50 µM (active).

As to `CCSC(=O)N(CC(C)C)CC(C)C`, the result in [1], in assay [2] and in assay [4] was inactive.

These data come from PubChem BioAssay (EPA / NIEHS).
